In the library only some 2.6% were active in any assay of this set; here they are far more common.
PHOSPHO1 block – PubChem AID 1565; Phosphoethanolamine/phosphocholine phosphatase (Homo sapiens), Q8TCT1; recombinant PHOSPHO1, absorbance phosphatase assay; inhibition, % at 13.3 µM; 290,000 compounds, 1.1% hits; in the data active = inhibition above about 60%
A3G deaminase – APOBEC3G DNA deaminase inhibitors, primary screen, biochemical, fluorescence, single-stranded DNA substrate, uHTS | 330,000 compounds, 0.28% hits | inhibition, % at 20 µM | recombinant A3G, ssDNA deamination FAM/TAMRA fluorescence | DNA dC->dU-editing enzyme APOBEC-3G (Homo sapiens), Q9HC16;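 active = inhibition of at least 40% at 20 µM, with no more than 30% in the related APOBEC3A deaminase screen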
APOBEC3A inh – APOBEC3A ssDNA deaminase inhibitors, primary screen, selectivity assay for APOBEC3G inhibitor project, biochemical, FAM/TAMRA oligo cleavage fluorescence; DNA dC->dU-editing enzyme APOBEC-3A (Homo sapiens), P31941; recombinant A3A, FAM/TAMRA ssDNA deamination fluorescence; inhibition, % at 20 µM; 330,000 compounds, 0.41% hits;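 active = at least 40% inhibition at 20 µM here, with at most 30% in a related deaminase screen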
Target sequence (P31941 whole entry, looked up): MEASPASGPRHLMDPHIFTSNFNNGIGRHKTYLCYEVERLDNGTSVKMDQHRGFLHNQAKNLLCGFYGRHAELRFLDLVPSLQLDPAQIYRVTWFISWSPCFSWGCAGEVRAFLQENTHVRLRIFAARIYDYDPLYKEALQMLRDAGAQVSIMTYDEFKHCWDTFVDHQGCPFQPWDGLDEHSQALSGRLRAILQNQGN
PABP1 MLLE inh – inhibitors of PABP1 MLLE–PAM2 peptide binding, primary screen, biochemical, fluorescence polarization, FITC-PAM2, GST-MLLE; AID 588489, 2011; inhibition, % at 20 µM; 360,000 compounds, 0.36% hits; in the data active = inhibition above about 35%, passing the limit was not always enough
eIF4H FP inh – human eIF4H binding inhibitors, primary screen, translation initiation inhibitor project, biochemical, uHTS, fluorescence polarization | Eukaryotic translation initiation factor 4H (Homo sapiens), Q15056 | eIF4H fluorescence polarization binding assay | inhibition, % at 35 µM | 290,000 compounds, 0.94% hits | AID 2012, 2009;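 note: calls also rest on retests at 20 µM and on dose response follow-up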
PABP polyA inh – PABP poly(A) RNA binding inhibitors, primary screen, biochemical, fluorescence polarization, uHTS | Polyadenylate-binding protein 1 (Homo sapiens), P11940 | calls only at 35 µM | 290,000 compounds, 1% hits;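 note: calls also rest on retests at 20 µM and on dose response follow-up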
APOBEC3A confirm – APOBEC3A deaminase inhibitors, retest, confirmation, selectivity assay for APOBEC3G inhibitor project, biochemical, single concentration, fluorescence readout | shares compounds with APOBEC3A inh | recombinant A3A, ssDNA deaminase UDG fluorescence assay | inhibition, % at 20 µM | 1,400 compounds, 63% hits | AID 493151, 2011;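 active = inhibition reaching a set limit, 80% of the first screen's cutoff, at 20 µM in any replicate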
UDG A3A counter – E. coli UDG inhibitors, confirmation, counter-screen for APOBEC3A inhibitor project, biochemical, single concentration, fluorescence, FAM/TAMRA oligo. shares compounds with APOBEC3A inh. UDG counterscreen, FAM/TAMRA uracil oligo fluorescence. inhibition, % at 20 µM. 1,000 tested, under 10 active
Large screens that a line does not name were inactive (follow-up assays come after a bar, where shown). Unless noted, the rule behind the calls is not given here.

CCOC(=O)N1CCC(NC(=O)C2CCCN(C(=O)N3CCOc4ccccc43)C2)CC1 (centres undefined)	APOBEC3A inh 54 | APOBEC3A confirm inactive | UDG A3A counter inactive
Cc1ccc(Cl)c(OCC(=O)Nc2cccnc2)c1	APOBEC3A inh 44.0 | APOBEC3A confirm inactive
Cc1cccc(C)c1NC(=O)C(C)Sc1n[nH]c(-c2ccncc2)n1 (centres undefined)	APOBEC3A inh 82 | APOBEC3A confirm inactive | UDG A3A counter inactive
O=C1C2CC=C(Cl)CC2C(=O)N1CCN1CCOCC1 (centres undefined)	none
Cc1cc(C)c(-c2csc(NC(=O)COC(=O)c3ccc4c(c3)OCO4)n2)c(C)c1	none
CCN(CC(=O)Nc1c(F)cccc1F)C(=O)c1cccc(-n2cccc2)c1	APOBEC3A inh 75 (no result: PHOSPHO1 block, eIF4H FP inh, PABP polyA inh) | APOBEC3A confirm 55 | UDG A3A counter inactive
O=C1CCCC(O)=C1Sc1ccccc1C(=O)O	APOBEC3A inh 54.7, eIF4H FP inh 86.8 | APOBEC3A confirm 57.1 | UDG A3A counter inactive
O=C(NCC(c1ccco1)N1CCOCC1)c1c(F)cccc1F (centres undefined)	APOBEC3A inh 43.1 (no result: PHOSPHO1 block, eIF4H FP inh, PABP polyA inh) | APOBEC3A confirm inactive | UDG A3A counter inactive
CCc1ccc(NS(=O)(=O)c2ccc(C)c(C(=O)N3CCOCC3)c2)cc1	APOBEC3A inh 74.5 (no result: eIF4H FP inh, PABP polyA inh) | APOBEC3A confirm 90.7 | UDG A3A counter inactive
CC(=O)c1cccc(NC(=S)NC(=O)c2ccccc2C)c1	none
Cn1ccsc1=NC(=O)c1ccc(=O)[nH]c1	APOBEC3A inh 59 | APOBEC3A confirm inactive
C=CCOc1ccc(C(c2c(C(=O)O)[nH]c3ccccc23)c2c(C(=O)O)[nH]c3ccccc23)cc1	APOBEC3A inh 55 | APOBEC3A confirm 41 | UDG A3A counter inactive
COc1ccc(NC(=O)c2ccc(Br)o2)c([N+](=O)[O-])c1	none
CC(C)n1c(SCC(=O)Nc2nncs2)nnc1-c1ccco1	APOBEC3A inh 66, eIF4H FP inh 72, PABP polyA inh active (no result: PABP1 MLLE inh) | APOBEC3A confirm 53 | UDG A3A counter inactive
S=c1[nH]nc(-c2ccco2)n1/N=C/c1ccc(Cl)cc1	none (no result: A3G deaminase, APOBEC3A inh)
COc1ccc([N+](=O)[O-])cc1NC(=O)c1ccc(Br)s1	none
COc1cccc(CN2CCNC(=O)C2CC(=O)N(C)CC2CCOCC2)c1OC (centres undefined)	none
CN(C)c1cccc(N=C2C=C(N3CCOCC3)CC(C)(C)C2)c1	none
COC(=O)c1sc(NC(=O)c2ccoc2C)nc1C	none (no result: A3G deaminase, APOBEC3A inh)
CCOC(=O)CNC(=O)/C=C/c1ccc2c(c1)OCO2	none
O=c1[nH]ncc2c3ccccc3n(Cc3ccccc3F)c12	APOBEC3A inh 43 | APOBEC3A confirm inactive | UDG A3A counter inactive
CCSCCNC(=O)c1cc(-n2cnnc2)ccc1Cl	APOBEC3A inh 60.2 | APOBEC3A confirm 60.5 | UDG A3A counter inactive
Cc1ccc(NC(=O)C(C)SCc2ccccc2)cc1 (centres undefined)	none
O=C(O)CSc1nnc(CSc2nc3ccccc3s2)n1-c1ccccc1	none
CCOC(=O)C1=C(COC(=O)C2CC(=O)N(c3ccc(CC)cc3)C2)NC(=O)NC1C (centres undefined)	none (no result: PHOSPHO1 block, eIF4H FP inh, PABP polyA inh)
COc1ccc2cc(C)c3nnc(SCC(=O)Nc4cc(OC)c(OC)cc4C(=O)O)n3c2c1	APOBEC3A inh 98.7 | APOBEC3A confirm inactive | UDG A3A counter inactive
CC(C)C(=O)N1CCN(c2ccc([N+](=O)[O-])cc2Cl)CC1	APOBEC3A inh 55 | APOBEC3A confirm 17 | UDG A3A counter inactive
CCN(C(=O)CSc1n[nH]c(-c2cc(Cl)ccc2OC)n1)C1CCS(=O)(=O)C1 (centres undefined)	none (no result: PHOSPHO1 block, eIF4H FP inh, PABP polyA inh)

Screening results as filed in PubChem.
